Measurements: PubChem BioAssay (NCI)
This is part of a sample that, as a whole, favours compounds with a hit. Of some 79,000 tested, about 15% had one in any assay. The source made the active and inactive calls. Rule as the data show it: active = growth inhibition above about 70%; inactive = the rest.

Tests used:
[1] = NCI Yeast Anticancer Drug Screen. Data for the rad52 strain (AID 147);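 also: 0% = growth of vehicle-treated control cultures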; conditions: S. cerevisiae rad52 mutant growth inhibition, active compounds read high
In short: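 Inhibition of yeast growth, referenced to vehicle controls, was the measured output for a strain with defective DNA damage repair.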

[2] = NCI Yeast Anticancer Drug Screen. Data for the wt1 strain (AID 149);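 also: 0% = growth of vehicle-treated wt1 cultures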; conditions: S. cerevisiae wt1 strain (SPY 50644) growth inhibition, active compounds read high
In short: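 The wt1 strain was treated with compounds, and growth was compared with vehicle-treated cultures to give inhibition.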

[3] = NCI Yeast Anticancer Drug Screen. Data for the rad50EPP+ strain (AID 151);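 also: 0% = growth of vehicle-treated control cultures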; conditions: S. cerevisiae rad50 mutant strain, active compounds read high
In short: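 Genetically defined yeast (rad50EPP+, DNA damage repair alteration) is grown with compound, and inhibition of growth is expressed relative to vehicle-treated controls.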

[4] = NCI Yeast Anticancer Drug Screen. Data for the rad50 strain (AID 155);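 also: 0% = growth of vehicle-only cultures of the same strain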; conditions: S. cerevisiae rad50 strain growth inhibition, active compounds read high
In short: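 Cells are treated with compound, grown, and their growth is then scored against vehicle-only cultures of the same repair-deficient yeast strain.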

[5] = NCI Yeast Anticancer Drug Screen. Data for the mec2-1 strain (AID 157); conditions: S. cerevisiae mec2-1 strain, active compounds read high
In short: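 Each compound was tested on mec2-1 yeast, a strain altered in DNA damage repair or cell cycle control. Growth inhibition is reported relative to vehicle.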

[6] = NCI Yeast Anticancer Drug Screen. Data for the rad14 strain (AID 159);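 also: 0% = growth of vehicle-treated control cultures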; conditions: S. cerevisiae rad14 strain growth inhibition, active compounds read high
In short: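 Readout: yeast growth inhibition, referenced to vehicle-only cultures. Strain bears a defined alteration in DNA damage repair.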

[7] = NCI Yeast Anticancer Drug Screen. Data for the sgs1 mgt1 strain (AID 161);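 also: 0% = growth of cultures given vehicle only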; conditions: S. cerevisiae sgs1 mgt1 strain, active compounds read high
In short: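 Read-out: growth inhibition vs vehicle controls. Cells: mutant yeast strain deficient in DNA damage repair.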

[8] = NCI Yeast Anticancer Drug Screen. Data for the CLN2oe strain (AID 163);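 also: 0% = growth of vehicle-only control cultures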; conditions: S. cerevisiae CLN2oe strain, active compounds read high
In short: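 First, the altered yeast strain was treated with each compound; second, its growth was measured; finally, inhibition was derived by comparison with vehicle controls.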

[9] = NCI Yeast Anticancer Drug Screen. Data for the cln2 rad14 strain (AID 165);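 also: 0% = growth equal to vehicle treated cultures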; conditions: S. cerevisiae cln2 rad14 strain, active compounds read high
In short: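 Test compounds were added to cln2 rad14 yeast cultures; inhibition of growth was then determined by comparison with vehicle treatment.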

[10] = NCI Yeast Anticancer Drug Screen. Data for the wt2 strain (AID 169);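 also: 0% = growth of vehicle-treated yeast cultures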; conditions: S. cerevisiae wt2 strain growth inhibition, active compounds read high
In short: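 The panel's yeast strains carry defined changes in DNA repair or cell cycle genes. Each strain is grown with compound, and growth loss is scored relative to vehicle.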

[11] = NCI Yeast Anticancer Drug Screen. Data for the mlh1 strain (AID 171);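 also: 0% = growth of vehicle-treated control cultures of the same strain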; conditions: S. cerevisiae mlh1 strain growth inhibition, active compounds read high
In short: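 Inhibition values reflect reduced yeast growth in the presence of compound, referenced to vehicle controls, using a strain chosen for its alteration in DNA repair or cell cycle control.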

[12] = NCI Yeast Anticancer Drug Screen. Data for the sgs1 strain (AID 173);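 also: 0% = growth of vehicle-only control cultures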; conditions: S. cerevisiae sgs1 mutant, active compounds read high
In short: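 Vehicle-treated cultures served as reference for growth inhibition of a yeast strain altered in DNA damage repair or cell cycle control after compound exposure.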

[13] = NCI Yeast Anticancer Drug Screen. Data for the mlh1 rad18 strain (AID 175); conditions: S. cerevisiae mlh1 rad18 strain growth inhibition, active compounds read high
In short: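 Inhibition values reflect reduced growth of mutant yeast versus vehicle-treated controls following compound exposure; the mutations affect DNA damage repair.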

[14] = NCI Yeast Anticancer Drug Screen. Data for the rad18 strain (AID 177); conditions: S. cerevisiae rad18 mutant growth inhibition, active compounds read high
In short: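 Steps: expose repair-mutant yeast to compound; measure growth; express as inhibition relative to vehicle control.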

[15] = NCI Yeast Anticancer Drug Screen. Data for the bub3 strain (AID 167); conditions: S. cerevisiae bub3 mutant strain, active compounds read high
In short: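 Part of a panel of yeast mutants defective in DNA damage repair or cell cycle regulation. Each strain is grown with compound, and inhibition is calculated relative to solvent-treated cultures.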

[16] = at 5.0 µM (retest, dose inferred, filed as 0.5)
[17] = at 50.0 µM (retest, dose inferred, filed as 5.0)

Measured: growth inhibition

CCCCC(CC)C(=O)Oc1ccc(C(=O)c2ccccc2)c(O)c1 (stereo unspecified)
active: [1]; at 100.0 µM 98% | [2]; at 100.0 µM 98% | [3]; at 100.0 µM 88% | [4]; [17] 76% | [4]; at 50.0 µM 74.9% | [4]; at 100.0 µM 96% | [5]; [17] 79% | [5]; at 50.0 µM 75.2% | [5]; at 100.0 µM 98% | [6]; at 100.0 µM 97% | [7]; [17] 91% | [7]; at 50.0 µM 82% | [8]; at 100.0 µM 97% | [9]; [17] 88% | [10]; at 100.0 µM 97% | [11]; at 100.0 µM 97% | [12]; at 100.0 µM 97% | [13]; [17] 77% | [14]; at 100.0 µM 97%
inactive: [1]; at 1.2 µM 4% | [1]; at 3.7 µM 3% | [1]; at 11.0 µM 6% | [1]; at 33.0 µM 61% | [2]; at 1.2 µM -13% | [2]; at 3.7 µM -17% | [2]; at 11.0 µM -15% | [2]; at 33.0 µM 37% | [3]; at 1.2 µM 8% | [3]; at 3.7 µM 13% | [3]; at 11.0 µM 20% | [3]; at 33.0 µM 54% | [4]; at 1.2 µM 7% | [4]; at 3.7 µM 4% | [4]; [16] 50% | [4]; at 11.0 µM 15% | [4]; at 33.0 µM 56% | [5]; at 1.2 µM 10% | [5]; at 3.7 µM 15% | [5]; [16] 53% | [5]; at 11.0 µM 19% | [5]; at 33.0 µM 61% | [6]; at 1.2 µM -5% | [6]; at 3.7 µM -6% | [6]; at 11.0 µM -8% | [6]; at 33.0 µM 29% | [7]; [16] -32% | [8]; at 1.2 µM 0% | [8]; at 3.7 µM 17% | [8]; at 11.0 µM 19% | [8]; at 33.0 µM 50% | [9]; [16] 48% | [9]; at 50.0 µM 65% | [10]; at 1.2 µM -18% | [10]; at 3.7 µM -7% | [10]; at 11.0 µM -4% | [10]; at 33.0 µM 37% | [11]; at 1.2 µM -9% | [11]; at 3.7 µM -10% | [11]; at 11.0 µM 3% | [11]; at 33.0 µM 55% | [12]; at 1.2 µM 10% | [12]; at 3.7 µM 9% | [12]; at 11.0 µM 20% | [12]; at 33.0 µM 63% | [13]; [16] 38% | [13]; at 50.0 µM 69.3% | [14]; at 1.2 µM -4% | [14]; at 3.7 µM 0% | [14]; at 11.0 µM 17% | [14]; at 33.0 µM 53%

S=c1nc(Cl)cc2[nH]c(Cl)cn12
active: [1]; at 100.0 µM 93% | [3]; at 33.0 µM 89% | [3]; at 100.0 µM 98% | [4]; at 33.0 µM 73% | [4]; [17] 75% | [4]; at 50.0 µM 78.8% | [4]; at 100.0 µM 98% | [5]; at 50.0 µM 82.5% | [5]; at 100.0 µM 80% | [9]; at 50.0 µM 76.6% | [15]; at 50.0 µM 78.5% | [15]; at 100.0 µM 94% | [10]; at 100.0 µM 83% | [11]; at 100.0 µM 90% | [12]; at 100.0 µM 99% | [13]; at 50.0 µM 96.5% | [14]; at 100.0 µM 96%
inactive: [1]; at 1.2 µM 2% | [1]; at 3.7 µM 6% | [1]; at 11.0 µM 14% | [1]; at 33.0 µM 43% | [2]; at 1.2 µM -3% | [2]; at 3.7 µM -3% | [2]; at 11.0 µM -2% | [2]; at 33.0 µM 13% | [2]; at 100.0 µM 42% | [3]; at 1.2 µM 4% | [3]; at 3.7 µM 18% | [3]; at 11.0 µM 44% | [4]; at 1.2 µM 7% | [4]; at 3.7 µM 9% | [4]; [16] -132% | [4]; at 11.0 µM 27% | [5]; at 1.2 µM 3% | [5]; at 3.7 µM 4% | [5]; [16] -46% | [5]; at 11.0 µM 13% | [5]; at 33.0 µM 24% | [5]; [17] -8% | [6]; at 1.2 µM 1% | [6]; at 3.7 µM -1% | [6]; at 11.0 µM 10% | [6]; at 33.0 µM 20% | [6]; at 100.0 µM 59% | [7]; [16] -61% | [7]; [17] 3% | [7]; at 50.0 µM 47.4% | [9]; [16] -57% | [9]; [17] -39% | [15]; at 1.2 µM -4% | [15]; at 3.7 µM -3% | [15]; [16] -30% | [15]; at 11.0 µM 9% | [15]; at 33.0 µM 30% | [15]; [17] 44% | [10]; at 1.2 µM 2% | [10]; at 3.7 µM 3% | [10]; at 11.0 µM 5% | [10]; at 33.0 µM 11% | [11]; at 1.2 µM 8% | [11]; at 3.7 µM 1% | [11]; at 11.0 µM 5% | [11]; at 33.0 µM 19% | [12]; at 1.2 µM 3% | [12]; at 3.7 µM 3% | [12]; at 11.0 µM 15% | [12]; at 33.0 µM 42% | [13]; [16] -117% | [13]; [17] 10% | [14]; at 1.2 µM 1% | [14]; at 3.7 µM 3% | [14]; at 11.0 µM 14% | [14]; at 33.0 µM 44%

Cc1cccc(/C=N/NC(=S)N(C)CCc2ccccn2)n1
active: [1]; at 1.2 µM 96% | [1]; at 3.7 µM 98% | [1]; at 11.0 µM 98% | [1]; at 33.0 µM 99% | [1]; at 100.0 µM 99% | [2]; at 1.2 µM 90% | [2]; at 3.7 µM 94% | [2]; at 11.0 µM 98% | [2]; at 33.0 µM 99% | [2]; at 100.0 µM 99% | [3]; at 33.0 µM 84% | [3]; at 100.0 µM 90% | [4]; at 1.2 µM 91% | [4]; at 3.7 µM 94% | [4]; at 11.0 µM 96% | [4]; at 33.0 µM 98% | [4]; [17] 99% | [4]; at 50.0 µM 78.6% | [4]; at 100.0 µM 98% | [5]; at 1.2 µM 94% | [5]; at 3.7 µM 97% | [5]; [16] 81% | [5]; at 11.0 µM 98% | [5]; at 33.0 µM 99% | [5]; [17] 97% | [5]; at 50.0 µM 86.7% | [5]; at 100.0 µM 99% | [6]; at 1.2 µM 95% | [6]; at 3.7 µM 97% | [6]; at 11.0 µM 99% | [6]; at 33.0 µM 99% | [6]; at 100.0 µM 99% | [7]; [17] 97% | [7]; at 50.0 µM 91.3% | [8]; at 1.2 µM 81% | [8]; at 3.7 µM 92% | [8]; at 11.0 µM 97% | [8]; at 33.0 µM 98% | [8]; at 100.0 µM 98% | [9]; [17] 97% | [9]; at 50.0 µM 90.7% | [15]; at 3.7 µM 91% | [15]; at 11.0 µM 97% | [15]; at 33.0 µM 98% | [15]; [17] 99% | [15]; at 50.0 µM 91% | [15]; at 100.0 µM 98% | [11]; at 1.2 µM 91% | [11]; at 3.7 µM 95% | [11]; at 11.0 µM 98% | [11]; at 33.0 µM 98% | [11]; at 100.0 µM 99% | [13]; [17] 99% | [13]; at 50.0 µM 92.1% | [14]; at 1.2 µM 92% | [14]; at 3.7 µM 96% | [14]; at 11.0 µM 98% | [14]; at 33.0 µM 98% | [14]; at 100.0 µM 98%
inactive: [3]; at 1.2 µM -23% | [3]; at 3.7 µM -11% | [3]; at 11.0 µM 54% | [4]; [16] 16% | [7]; [16] 44% | [9]; [16] 9% | [15]; at 1.2 µM 56% | [15]; [16] 56% | [13]; [16] 61%
